From PubChem
IL-1B inflam inh: inhibitors of inflammasome signaling (IL-1 beta secretion). 360,000 tested, 4.7% active. THP-1 LPS/ATP IL-1B secretion, AlphaLISA, 16 h; hits give low values. activity change, % at 57.5 µM; in the data active = activity change below about -50%; inconclusive = mostly about -30% to -49%; also: % is scaled to controls: 0 for no effect and ±100 for the full control effect
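Secreted IL-1B measured by AlphaLISA bead assay after 16 h compound exposure of THP-1 cells; compounds (final up to 57.5 uM) added 1 h before LPS (250 ng/mL) and ATP (1.25 mM) stimulation; lower signal means less secretion.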
SW480 rereplic: induces DNA re-replication in SW480 colon adenocarcinoma cells; SW480 DNA re-replication, Hoechst DNA content imaging, 48 h; Potency, µM (titrated, usually from 46.1 µM), for inactives: top-dose re-replication activation, usual class: activators; 340,000 tested, 1.8% active; also: potency is read from the fitted curve at half-maximal effect; % of control where 0% means no effect; nearly all actives have a fitted effect of over 55% in size
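Image-based DNA-content assay: after two days of treatment, nuclei were labelled with the DNA dye Hoechst and imaged, and hits were compounds raising the count of nuclei showing high fluorescence intensity.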
Vif-APOBEC3G blk: inhibitors of Vif-APOBEC3G interaction. HeLa A3G-eYFP + Vif (tagged APOBEC3G with the HIV-1 protein that degrades it), YFP fluorescence, overnight. Potency, µM (doses to about 46.1 µM), for inactives: at the highest dose activity, negative = active, most hits filed as inhibitors. 410,000 tested, 0.076% active. AID 602310; also: potency is read from the fitted curve at half-maximal effect; % is scaled to controls: 0 for no effect and ±100 for the full control effect; nearly all actives have a fitted effect of over 60% in size
Target sequence (Q9HC16 whole entry, looked up): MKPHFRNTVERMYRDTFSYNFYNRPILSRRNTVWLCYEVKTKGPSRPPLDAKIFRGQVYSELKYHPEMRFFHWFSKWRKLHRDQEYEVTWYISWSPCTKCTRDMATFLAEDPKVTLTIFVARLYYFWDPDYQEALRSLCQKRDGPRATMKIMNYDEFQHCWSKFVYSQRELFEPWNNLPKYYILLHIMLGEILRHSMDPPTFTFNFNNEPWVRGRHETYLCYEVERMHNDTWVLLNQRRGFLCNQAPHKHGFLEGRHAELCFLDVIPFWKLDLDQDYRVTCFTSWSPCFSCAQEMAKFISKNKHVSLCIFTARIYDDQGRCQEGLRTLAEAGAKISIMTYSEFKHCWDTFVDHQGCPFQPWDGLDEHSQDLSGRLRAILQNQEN
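HeLa cells stably expressing Vif and C-terminally eYFP-tagged A3G, seeded overnight at 37 deg C, then exposed to compound by pintool overnight at 37 deg C. Rise in yellow fluorescence (Ex 488/Em 500-530, Acumen) marks blocked Vif-driven A3G degradation.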
MCF10A rerep: induces DNA re-replication in MCF 10a normal breast cells | Potency, µM (doses to about 46.1 µM), for inactives: top-dose activity, positive = re-replication, usual class: activators | 350,000 tested, 2.9% active | AID 624296 | MCF 10A DNA re-replication, Hoechst nuclear intensity, 48 h; also: potency is read from the fitted curve at half-maximal effect; % of control where 0% means no effect; nearly all actives have a fitted effect of over 50% in size
Giardia kill: Giardia lamblia killing; Giardia lamblia trophozoite viability; activity change, % at 7.66 µM, hits read low; AID 540267; 340,000 tested, 0.15% active; in the data active = activity change below about -80%; inconclusive = between about -30% and that limit;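 also: parasites exposed to compound for two days anaerobically before the ATP read; % is scaled to controls: 0 for no effect and ±100 for the full control effect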
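Trophozoite viability was measured as ATP-dependent luminescence, read 15-30 min after reagent addition. Before that, parasites at 100 cells/well were exposed to compounds for 48 h, anaerobically, at 37 deg C.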
Vif-APOBEC3F blk: inhibitors of Vif-A3F interaction. HeLa A3F-eYFP + Vif (tagged APOBEC3F with the HIV-1 protein that degrades it), YFP fluorescence increase. Potency, µM (titrated, usually from 46.1 µM), for inactives: top-dose activity, negative = active. 390,000 tested, 0.2% active; also: potency is read from the fitted curve at half-maximal effect; % of control where 0% means no effect; nearly all actives have a fitted effect of over 65% in size
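Fluorescence increase (Ex 488/Em 500-530) after overnight compound treatment at 37 deg C flags inhibition of Vif-driven A3F-eYFP loss in stable HeLa A3F-eYFP/Vif cells seeded overnight beforehand.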
The depositor's hits bear a star; u = inconclusive; x = no result shown; [ ] = remark or other dose. Sampled rows, rich in hits. Any-hit rate of the full collection: about 6.9%. Unless noted, calls follow the shape of the dose curve; as a rule, active = well fitted curve in the direction sought with a large enough effect; inconclusive = small, poorly fitted or top-dose-only effect, or another doubt; inactive = no such curve, though single readings can be large; an effect the other way counts as inactive or inconclusive.

SMILES | IL-1B inflam inh | SW480 rereplic | Vif-APOBEC3G blk | MCF10A rerep | Giardia kill | Vif-APOBEC3F blk
O=C(Nc1ccc(C(=O)N2CCC(O)(c3ccc(Cl)c(C(F)(F)F)c3)CC2)cc1)c1ccc(Br)o1 | -61* | -8%[9.22 µM] | -1% | -12% | 16 | 3%
CN(C)c1ccc(/C=C2\SC(=S)N(Nc3ncc(C(F)(F)F)cc3Cl)C2=O)cc1 | -5 | u | u | 10% | -10 | 10µM*
Oc1ccc(C[C@H]2CNCCN2CC2(c3ccccc3)CC2)cc1 | -61* | 2% | 1% | 4% | 44 | 6%
CCCCC1OC23CCCCC2C(C#N)(C#N)C1(C#N)C(=N)O3 (centres undefined) | -102* | -4% | 0% | u | -5 | -17%
O=C(Nc1cccc(-c2cnc3ccccc3n2)c1)c1ccccc1 | 31 | 3% | 0% | 1% | -8 | -10%
Cc1nc2ncnn2c(C)c1CCC(=O)NCc1ccccc1Cl | x | x | -3% | x | x | -1%
Cc1ccc(C)c(NC(=O)C(Cc2ccccc2)n2cccc2)c1 (centres undefined) | x | x | 3% | x | x | -3%
Cc1nn(S(=O)(=O)c2ccc(C(C)(C)C)cc2)c(C)c1S(=O)(=O)N1CCCCCC1 | x | x | -1% | x | x | -11%
CCN1CCN(c2ccc(S(=O)(=O)N3CCCCC3)cc2NC(=O)COc2cc(C)ccc2Cl)CC1 | -65* | u | 2% | u | -2 | -16%
CCOC(=O)c1cccc(NC(=O)c2ccc3c(c2)nnn3C2CCCC2)c1 | x | x | 0% | x | x | 1%
COc1ccc(-c2c(C#Cc3ccsc3)c3ccccc3n2C)cc1 | 21 | u | -5% | u | -24 | 9%
CCn1c(C)nc2cc(S(N)(=O)=O)ccc21 | 18 | 18% | 0% | 13µM* | -20 | u
CN1CCC(N(C)C(=O)/C=C/c2cn(-c3ccccc3)nc2-c2cccs2)CC1 | -91* | 3% | u | u | 12 | -28%
O=C(COc1ccccc1)NCC(=O)N/N=C/c1cc(Br)ccc1OCc1ccccc1 | -53* | u | -3% | 3% | -7 | 5%
O=C(c1ccccc1)c1ccc(OCCCCN2CCCCC2)cc1 | -11 | -9% | 1% | u | 14 | -6%
CCOC(=O)c1cccc(NC(=O)CC2C(=O)N(c3ccc(Cl)cc3)C(=O)N2C2CCCC2)c1 (centres undefined) | x | x | -1% | x | x | -4%
Cc1ccc(NS(=O)(=O)c2ccc3nc(-c4ccccc4)[nH]c3c2)c(Cl)c1 | x | x | 0% | x | x | -2%
Cc1ccccc1CNC(=O)Cn1ccc2cc(S(=O)(=O)N3CCCCC3)ccc21 | x | x | 1% | x | x | 0%
COc1ccc(-c2ccc(C(c3c(C)[nH][nH]c3=O)c3c(C)[nH][nH]c3=O)o2)c([N+](=O)[O-])c1 | -74* | u | -24% | 21µM* | u | -1%
COC(=O)c1ccc(N=NN2CCCCCC2)cc1 | -63* | -23% | -2% | 15% | -17 | -14%
N#C/C(=C/c1ccc(N2CCCCCC2)o1)c1ccc(Cl)cc1 | -102* | 13µM* | u | 2.9µM* | 12 | u
CC(C)c1c(C(=O)N/N=C/c2cccc(OCc3ccc(F)cc3)c2)nnn1-c1nonc1N | -83* | 3% | 3% | u | -8 | -8%
O=C(c1ccncc1)N1CCN(CCc2ccccc2)CC1 | 4 | u | 4% | 18µM* | -16 | 1%
Cc1cc(CNC(=O)[C@]2(C(F)(F)F)C[C@H](CCC3CCCCC3)CCCO2)nn1C | x | x | -1% | x | -16 | x
CCN1CCN(c2ccc(Cl)cc2NC(=O)c2ccc(-n3nc(C)cc3C)cc2)CC1 | -64* | 155% | -2% | u | 28 | -29%
